# Reference: PubChem BioAssay (Tox21)
# Where “and” joins values, the source holds several entries; their conditions need not be identical. Equal entries are not always repeated. Inconclusive results are not listed. Where a call stands in place of a potency, no number is given. Some structures have more than one record in an assay (separate samples or runs), and their calls can disagree. Calls of active or inactive are those of the source. Unless noted, the call rests on the fitted dose curve; in most records, active means well fitted curve in the direction sought with a large enough effect in the repeat runs; inconclusive means weak or mixed curves; inactive means no such curve, though single readings can be large; an effect the other way counts as inactive or inconclusive.
# Tests used:
# [1] = qHTS assay to identify small molecule antagonists of the estrogen receptor alpha (ER-alpha) signaling pathway using the BG1 cell line in the presence of 0.1 nM 17-beta-estradiol - cell viability counter screen (AID 1259241); further: nearly all actives have a fitted effect of over 40% in size
# Summary of the method: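 Live-cell protease activity (CellTiter-Fluor fluorescence, 30 min) was read in the same wells after VM7Luc4E2 cells had been exposed to compounds with 0.1 nM 17beta-estradiol for 22 hr at 37C.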
# [2] = qHTS assay to identify small molecule antagonists of the androgen receptor (AR) signaling pathway using the MDA cell line in the presence of 0.5 nM R1881 - cell viability counter screen (AID 1259242); further: nearly all actives have a fitted effect of over 45% in size
# Summary of the method: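 Human breast carcinoma MDA-kb2 cells, cultured without CO2, receive compounds alongside 0.5 nM (final) R1881 agonist. After 16 hr at 37C, viability is taken as live-cell protease signal.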
# [3] = biological target: Estrogen receptor (Homo sapiens) (UniProt P03372); assay: qHTS assay to identify small molecule antagonists of the estrogen receptor alpha (ER-alpha) signaling pathway using the BG1 cell line in the presence of 0.1 nM 17-beta-estradiol (AID 1259244); further: nearly all actives have a fitted effect of over 50% in size; further: potency means the concentration at half of the fitted maximal effect
# Summary of the method: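 Seeding of stripped-serum-adapted VM7Luc4E2 cells, 24 h attachment, compound transfer, then 0.1 nM final 17beta-estradiol; after 22 h incubation, ONE-Glo reagent and luminescence reading.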
# [4] = qHTS assay to identify small molecule HDAC inhibitors (AID 1259364);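 further: wild-type HCT-116 cells with endogenous class I/II HDAC activity; top concentration of the series differs between compounds; nearly all actives have a fitted effect of over 45% in size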
# Summary of the method: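 After a 2 hr compound incubation (37C, 5% CO2), HCT-116 cells seeded at 1,500/well the day before received HDAC-Glo reagent; signal read as luminescence after 30 min at room temperature.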
# [5] = qHTS assay to identify small molecule HDAC inhibitors - cell viability counter screen (AID 1259365); further: series mostly up to about 92 µM; nearly all actives have a fitted effect of over 50% in size
# Summary of the method: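 HCT-116 (wild type), 1,500 cells/well, overnight 37C/5% CO2; compound in DMSO 2hr; CellTiter-Glo 30min RT; luminescence read.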
# [6] = qHTS assay to identify small molecule agonists of the sonic hedgehog signaling (Shh) pathway - cell viability counter screen (AID 1259366); further: nearly all actives have a fitted effect of over 50% in size
# Summary of the method: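 CellTiter-Fluor fluorescence read-out, 1 hr at 37C, added after 23hr compound exposure. Cells: 3T3 Gli1-Luc, an NIH/3T3 clone with stably integrated Gli1-Luc reporter, plated 4hr before compound.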
# [7] = qHTS assay to identify small molecule antagonists of the sonic hedgehog signaling (Shh) pathway - cell viability counter screen (AID 1259367); further: nearly all actives have a fitted effect of over 55% in size
# Summary of the method: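 Conditioned medium drove Shh signaling in 3T3 Gli1-Luc cells exposed to compounds at 37C and 5% CO2. Viability was determined from CellTiter-Fluor fluorescence, with reagent incubated 1 hr after 23 hr of treatment.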
# [8] = qHTS assay to identify small molecule antagonists of the sonic hedgehog signaling (Shh) pathway (AID 1259369; calls by dose curve; further: nearly all actives have a fitted effect of over 45% in size; further: potency means the concentration at half of the fitted maximal effect)
# Summary of the method: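 Gli1 transcriptional reporter (firefly Luc) in NIH/3T3 background, conditioned-medium activated. 24hr exposure, luminescence endpoint.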
# [9] = biological target: Estrogen receptor beta (Homo sapiens) (UniProt Q92731); assay: qHTS assay to identify small molecule agonists of the estrogen receptor beta (ER-beta) signaling pathway (AID 1259377; active means well fitted activation curve with a large enough effect in the signal ratio in the repeat runs, not every such curve was filed as active; the % refers to the signal ratio)
# Summary of the method: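 Beta-lactamase reporter readout: fluorescence of LiveBLAzer B/G FRET substrate after 2 h at room temperature, following 16 h compound treatment of ER-beta-UAS-bla HEK293T cells at 37C in 2% charcoal-stripped FBS medium.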
# [10] = biological target: Estrogen receptor beta (Homo sapiens) (UniProt Q92731); assay: qHTS assay to identify small molecule antagonists of the estrogen receptor beta (ER-beta) signaling pathway (AID 1259378; active means well fitted inhibition curve with a large enough effect in the signal ratio in the repeat runs, not every such curve was filed as active; the % refers to the signal ratio; further: potency means the concentration at half of the fitted maximal effect)
# Summary of the method: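 ER-beta-UAS-bla HEK293T (GripTite) cells in 2% charcoal-stripped FBS medium were preincubated 6 hr at 37C, dosed with compound, then stimulated with 1 nM E2 (final) for 16 hr; beta-lactamase reporter read by B/G FRET fluorescence after 2 hr substrate loading.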
# [11] = qHTS assay to identify small molecule agonists of the androgen receptor (AR) signaling pathway in the presence of an antagonist - cell viability counter screen (AID 1259379);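 further: MDA-kb2 human breast cancer cells carrying an MMTV luciferase reporter; series mostly up to about 92 µM; nearly all actives have a fitted effect of over 25% in size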
# Summary of the method: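 Counter screen for cell viability run in parallel with the AR agonist-mode luciferase assay. MDA-kb2 cells were co-treated with nilutamide (3.0uM final) and compounds, then incubated 16 hr at 37C, and CellTiter-Fluor fluorescence was measured.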
# [12] = qHTS assay to identify small molecule agonists of the estrogen receptor beta (ER-beta) signaling pathway - cell viability counter screen (AID 1259380); further: nearly all actives have a fitted effect of over 30% in size; further: potency means the concentration at half of the fitted maximal effect
# Summary of the method: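 In this qHTS counter screen, HEK293T cells carrying an ER-beta/UAS beta-lactamase reporter, grown in 2% charcoal-stripped FBS, received compound for 16 hr; ATP-based CellTiter-Glo luminescence was then read after 30 min at room temperature.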
# [13] = qHTS assay to identify small molecule antagonists of the estrogen receptor beta (ER-beta) signaling pathway - cell viability counter screen (AID 1259382); further: series mostly up to about 92 µM; nearly all actives have a fitted effect of over 55% in size
# Summary of the method: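 HEK293T ER-beta-UAS-bla, 2% charcoal-stripped FBS; compounds + 1nM E2 16 hr 37C; CellTiter-Glo luminescence, 30 min RT.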
# [14] = biological target: Estrogen receptor (Homo sapiens) (UniProt P03372); assay: qHTS assay to identify small molecule agonists of the estrogen receptor alpha (ER-alpha) signaling pathway in the presence of an antagonist (AID 1259383; calls by dose curve; further: nearly all actives have a fitted effect of over 15% in size; further: potency means the concentration at half of the fitted maximal effect; on activation: top concentration of the series differs between compounds)
# Summary of the method: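 ER-alpha agonism measured under antagonist challenge: 10.0nM ICI-182,780 (final) plus compound, 15 concentrations, 22hr, VM7Luc4E2 ERE-luciferase cells. Read by luminescence.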
# [15] = qHTS assay to identify small molecule agonists of the estrogen receptor alpha (ER-alpha) signaling pathway in the presence of an antagonist - cell viability counter screen (AID 1259386);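 further: series mostly up to about 92 µM; cells exposed to compounds for 22 h at 37 °C before the viability read; nearly all actives have a fitted effect of over 30% in size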
# Summary of the method: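 Steps: 5-day stripped-FBS culture; seed and incubate 24hr; add ICI-182,780 (10.0nM final); pin 15-point compound titration; incubate 22hr at 37C; add CellTiter-Fluor at 21hr; read fluorescence.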
# [16] = qHTS assay to identify small molecule agonists or antagonists of the thyroid stimulating hormone receptor (TSHR) signaling pathway - wild type cell line counter screen (AID 1259384; calls by dose curve)
# Summary of the method: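 Wild-type HEK293 cells were plated 18 h at 37 C/5% CO2, pin-dosed with compound plus Ro20-1724 medium, held 30 min at room temperature, then given cAMP-d2 and anti-cAMP-cryptate; fluorescence was read after 1 h. Fifteen concentrations, triplicate.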
# [17] = biological target: Thyrotropin receptor (Homo sapiens) (UniProt P16473); assay: qHTS assay to identify small molecule antagonists of the thyroid stimulating hormone receptor (TSHR) signaling pathway (AID 1259385; calls by dose curve; further: nearly all actives have a fitted effect of over 20% in size)
# Summary of the method: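 TSHR-HEK293 cells were plated and held 18 h at 37C/5% CO2, then given compound plus Ro20-1724 and stimulated with TSH at 1.5 ng/mL final. After 30 min at room temperature, cAMP was detected with cAMP-d2/anti-cAMP-cryptate (1 h) by fluorescence.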
# [18] = qHTS assay to identify small molecule phospholipidosis (PLD) inducers (AID 1259344; active means well fitted curve in the direction sought with a large enough effect; an effect the other way counts as inactive or inconclusive)
# Summary of the method: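 After 4 h attachment on collagen I, HepG2 cells were dosed with compound alongside LipidTOX Red, kept 24 h at 37 C, fixed, and imaged for lamellar phospholipid pits.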
# [19] = qHTS assay to identify small molecule agonists of the sonic hedgehog signaling (Shh) pathway (AID 1259368; calls by dose curve;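 further: NIH/3T3-derived 3T3Gli1-Luc cells carrying a stable Gli1-driven firefly luciferase reporter; series mostly up to about 92 µM; nearly all actives have a fitted effect of over 15% in size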)
# Summary of the method: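 Stable NIH/3T3 Gli1-Luc reporter clone; 24 hr cpd exposure after a 4 hr settling period; luminescence endpoint.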
# [20] = biological target: Androgen receptor (Homo sapiens) (UniProt P10275); assay: qHTS assay to identify small molecule agonists of the androgen receptor (AR) signaling pathway in the presence of an antagonist (AID 1259381; calls by dose curve; further: nearly all actives have a fitted effect of over 15% in size)
# Summary of the method: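 AR antagonist background: nilutamide 3.0uM final. Cell line: MDA-kb2, MMTV-driven luciferase, responsive to both AR and GR. Exposure 16hr, 37C, no CO2; ONE-Glo luminescence.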
# Chain of Androgen receptor (Homo sapiens) (P10275 whole entry, looked up): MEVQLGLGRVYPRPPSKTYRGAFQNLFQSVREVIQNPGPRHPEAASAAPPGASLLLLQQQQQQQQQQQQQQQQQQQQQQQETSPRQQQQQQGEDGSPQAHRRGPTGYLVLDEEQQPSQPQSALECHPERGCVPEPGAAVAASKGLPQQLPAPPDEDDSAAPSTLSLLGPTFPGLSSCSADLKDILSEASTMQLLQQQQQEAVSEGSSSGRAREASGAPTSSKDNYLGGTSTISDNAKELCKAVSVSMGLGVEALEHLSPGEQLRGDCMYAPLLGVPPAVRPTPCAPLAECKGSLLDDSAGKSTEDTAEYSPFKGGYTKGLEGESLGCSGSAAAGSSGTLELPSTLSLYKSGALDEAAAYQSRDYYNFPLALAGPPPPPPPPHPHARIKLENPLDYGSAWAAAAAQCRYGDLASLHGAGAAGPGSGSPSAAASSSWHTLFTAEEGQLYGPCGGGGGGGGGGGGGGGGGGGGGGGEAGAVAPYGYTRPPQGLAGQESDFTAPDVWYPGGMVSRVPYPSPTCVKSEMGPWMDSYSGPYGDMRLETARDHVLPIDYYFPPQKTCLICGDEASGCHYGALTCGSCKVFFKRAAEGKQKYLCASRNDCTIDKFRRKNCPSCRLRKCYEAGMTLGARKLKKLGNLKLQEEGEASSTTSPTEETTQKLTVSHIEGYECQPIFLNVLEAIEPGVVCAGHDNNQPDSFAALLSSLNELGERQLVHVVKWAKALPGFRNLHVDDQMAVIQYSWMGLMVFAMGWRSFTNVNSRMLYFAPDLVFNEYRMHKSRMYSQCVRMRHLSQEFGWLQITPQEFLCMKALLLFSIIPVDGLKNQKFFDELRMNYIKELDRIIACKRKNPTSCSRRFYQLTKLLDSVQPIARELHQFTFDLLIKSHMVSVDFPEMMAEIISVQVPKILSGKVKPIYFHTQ
# Chain of Estrogen receptor (Homo sapiens) (P03372 whole entry, looked up): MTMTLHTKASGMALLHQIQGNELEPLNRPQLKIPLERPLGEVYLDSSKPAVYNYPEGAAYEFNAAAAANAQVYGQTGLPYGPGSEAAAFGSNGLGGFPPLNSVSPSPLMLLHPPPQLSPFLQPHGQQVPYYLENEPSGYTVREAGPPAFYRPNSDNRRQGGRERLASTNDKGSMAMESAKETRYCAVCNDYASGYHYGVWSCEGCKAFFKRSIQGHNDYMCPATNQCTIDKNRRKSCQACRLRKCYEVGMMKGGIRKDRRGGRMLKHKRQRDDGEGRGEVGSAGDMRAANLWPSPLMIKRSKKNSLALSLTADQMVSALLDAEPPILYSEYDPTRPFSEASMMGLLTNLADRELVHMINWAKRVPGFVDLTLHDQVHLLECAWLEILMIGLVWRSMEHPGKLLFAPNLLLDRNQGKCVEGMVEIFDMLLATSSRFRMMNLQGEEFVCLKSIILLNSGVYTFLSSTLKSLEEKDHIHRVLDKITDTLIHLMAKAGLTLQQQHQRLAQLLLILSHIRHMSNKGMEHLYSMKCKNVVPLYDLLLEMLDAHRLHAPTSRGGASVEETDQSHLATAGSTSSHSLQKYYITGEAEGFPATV
# Chain of Thyrotropin receptor (Homo sapiens) (P16473 whole entry, looked up): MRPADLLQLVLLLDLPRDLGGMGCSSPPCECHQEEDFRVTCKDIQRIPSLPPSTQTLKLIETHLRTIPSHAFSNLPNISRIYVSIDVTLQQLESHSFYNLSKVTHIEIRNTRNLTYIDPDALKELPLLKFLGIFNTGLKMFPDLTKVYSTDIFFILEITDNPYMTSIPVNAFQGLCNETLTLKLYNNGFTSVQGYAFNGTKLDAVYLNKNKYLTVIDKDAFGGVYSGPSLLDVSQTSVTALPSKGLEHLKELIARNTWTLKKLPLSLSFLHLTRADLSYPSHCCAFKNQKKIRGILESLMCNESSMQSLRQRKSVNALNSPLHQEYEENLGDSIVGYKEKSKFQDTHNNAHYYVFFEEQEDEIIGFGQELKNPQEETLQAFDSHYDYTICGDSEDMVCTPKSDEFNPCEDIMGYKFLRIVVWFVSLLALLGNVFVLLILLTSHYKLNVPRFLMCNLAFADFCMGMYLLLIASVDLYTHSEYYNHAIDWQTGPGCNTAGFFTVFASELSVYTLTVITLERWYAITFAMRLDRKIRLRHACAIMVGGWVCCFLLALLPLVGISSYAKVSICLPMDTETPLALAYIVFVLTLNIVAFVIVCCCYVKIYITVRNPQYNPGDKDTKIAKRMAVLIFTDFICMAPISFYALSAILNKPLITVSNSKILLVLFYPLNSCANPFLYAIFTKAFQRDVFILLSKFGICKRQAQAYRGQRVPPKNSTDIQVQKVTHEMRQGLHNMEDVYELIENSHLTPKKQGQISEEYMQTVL
# Chain of Estrogen receptor beta (Homo sapiens) (Q92731 whole entry, looked up): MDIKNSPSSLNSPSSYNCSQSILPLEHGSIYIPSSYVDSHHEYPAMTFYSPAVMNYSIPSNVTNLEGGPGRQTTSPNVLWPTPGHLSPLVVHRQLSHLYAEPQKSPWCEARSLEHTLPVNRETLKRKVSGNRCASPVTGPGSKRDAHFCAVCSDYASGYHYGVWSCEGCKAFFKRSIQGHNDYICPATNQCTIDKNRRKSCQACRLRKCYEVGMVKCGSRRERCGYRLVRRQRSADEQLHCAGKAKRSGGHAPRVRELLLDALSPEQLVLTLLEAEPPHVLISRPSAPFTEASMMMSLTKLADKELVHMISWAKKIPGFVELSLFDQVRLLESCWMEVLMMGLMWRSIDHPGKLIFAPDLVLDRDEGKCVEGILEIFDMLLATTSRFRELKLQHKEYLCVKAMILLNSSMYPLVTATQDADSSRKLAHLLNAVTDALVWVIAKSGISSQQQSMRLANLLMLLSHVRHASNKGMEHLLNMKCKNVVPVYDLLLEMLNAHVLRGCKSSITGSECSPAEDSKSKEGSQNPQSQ
SMILES,Potency [1],Potency [2],Potency [3],Potency [4],Potency [5],Potency [6],Potency [7],Potency [8],Potency [9],Potency [10],Potency [11],Potency [12],Potency [13],Potency [14],Potency [15],Potency [16],Potency [17],outcome [18],Potency [19],outcome [20]
CCC/C=N/O,inactive,inactive,inactive,inactive,inactive,inactive,inactive,inactive,inactive,inactive,inactive,inactive,inactive,inactive,inactive,–,–,–,–,–
CCOC(=O)c1ccccc1N,inactive,inactive,inactive,inactive,inactive,inactive,inactive,inactive,inactive,inactive,inactive,inactive,inactive,inactive,inactive,inactive,inactive,–,–,–
CC(C)=CC1C(C(=O)OCc2cccc(Oc3ccccc3)c2)C1(C)C (stereo unspecified),inactive,inactive,inactive,inactive,inactive,inactive,inactive,inactive,inactive,inactive,inactive,inactive,inactive,inactive,inactive,inactive,inactive,inactive,inactive,–
CNC(=O)Oc1cccc2c1OC(C)(C)C2,inactive,inactive,inactive,inactive,inactive,inactive,inactive,inactive,–,inactive,inactive,inactive,inactive,inactive,inactive,inactive,inactive,–,inactive,inactive
CC1(C)Cc2cccc(O)c2O1,inactive,inactive,inactive,inactive,inactive,inactive,inactive,inactive,inactive,inactive,inactive,inactive,inactive,inactive,inactive,inactive,inactive,–,–,–
Nc1ccc2ccccc2c1,inactive,inactive,inactive,inactive,inactive,inactive,inactive,inactive,–,inactive,inactive,inactive,inactive,inactive,inactive,–,–,–,inactive,–
CC(C)COC(=O)c1ccccc1C(=O)OCC(C)C,inactive,inactive,inactive,inactive,inactive,inactive,inactive,inactive,inactive,inactive,inactive,inactive,inactive,inactive,inactive,inactive,inactive,–,inactive,–
C[C@]12CCC(=O)C=C1CC[C@@H]1[C@@H]2CC[C@@]2(C)[C@H]1CC[C@]2(C)O,inactive,inactive,30.9 µM (active) and inactive,inactive,inactive,inactive,inactive,6.16 µM (active),–,–,inactive,inactive,inactive,11.3 µM (active) and 10.6 µM (active),inactive,inactive,inactive,inactive,inactive,–
CCC1(c2ccc(N)cc2)CCC(=O)NC1=O (stereo unspecified),inactive,inactive,inactive,inactive,inactive,–,inactive,inactive,–,–,inactive,inactive,inactive,inactive,inactive,–,–,inactive,inactive,inactive
CCCCCCCCCc1ccc(O)cc1,inactive,inactive,inactive,inactive,inactive,inactive,inactive,30.9 µM (active) and 43.3 µM (active),inactive,19.5 µM (active),inactive,13.8 µM (active) and 43.3 µM (active),–,inactive,inactive,inactive,inactive,–,inactive,–
Cc1ccc(N=CN(C)C=Nc2ccc(C)cc2C)c(C)c1,inactive,inactive,inactive,inactive,inactive,inactive,inactive,54.7 µM (active) and inactive,inactive,inactive,inactive,54.7 µM (active) and 30.6 µM (active) and inactive,inactive,inactive,inactive,inactive,inactive,inactive,inactive,–
c1ccc2c(c1)Nc1ccccc1S2,inactive,inactive,inactive,inactive,inactive,–,inactive,inactive,inactive,inactive,inactive,inactive,inactive,inactive,inactive,–,–,inactive,–,–
CCOP(=S)(OCC)SCSC(C)(C)C,inactive,inactive,inactive,inactive,inactive,inactive,inactive,inactive,–,–,inactive,inactive,inactive,inactive,inactive,inactive,–,–,–,–
